An excerpt weighted towards active compounds, which were near 5.7% of everything screened.
ssDAF12 agonist: S. stercoralis DAF-12 nuclear receptor activators, primary screen, cell-based, luminescence, HEK293, GRIP1 co-expression, lit1-tk-luc. HEK293 ssDAF-12/GRIP1 lit1-tk-luc reporter; % of 3 µM dafachronic acid response. activation, % at 6.8 µM. AID 652126, 2013. 370,000 compounds, 1% hits;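 active = activation above the mean over all tested compounds plus 3 SD, cut at about 0.9% in these data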;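 note: 0% = DMSO-only wells and 100% = 3 µM delta7-dafachronic acid wells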
hcDAF-12 act: H. contortus DAF-12 nuclear receptor activators, primary screen, cell-based, luminescence, HEK293, lit1-tk-luc reporter; 370,000 compounds, 1.4% hits; HEK293 hcDAF-12 lit1-tk-luc reporter; 0% DMSO, 100% Δ7-dafachronic acid; activation, % at 6.8 µM;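 active = activation above the mean of all tested compounds plus 3 SD, cut at about 5.5% in these data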;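 note: 100% = response to 3 µM Δ7-dafachronic acid high control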
AHR activator: AHR activators, primary screen, cell-based, luminescence, luciferase reporter, human. Aryl hydrocarbon receptor (Homo sapiens), P35869. AHR-responsive luciferase reporter cells. activation, % at 5 µM. 320,000 compounds, 2.5% hits. AID 2796, 2010; in the data active = activation above about 47%;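 note: 0% = vehicle wells and 100% = reference agonist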
hgDAF12 agonist: H. glycines DAF-12 receptor agonists, primary screen, cell-based, luminescence, HEK293, GAL4 fusion, UAS-luciferase | activation, % at 6.8 µM | 370,000 compounds, 1.8% hits | HEK293 GAL4-hgDAF12 UAS-luciferase reporter, agonist luminescence; normalized to butyrate control | AID 687014, 2013 | Nuclear hormone receptor DAF-12 (Heterodera glycines), GAL4 fusion;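 active = activation above a cutoff set at the mean of all screened compounds plus 3 SD, cut at about 10% in these data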;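 note: 0% = DMSO wells and 100% = sodium butyrate wells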
DAX1 inh-1: DAX1 (NR0B1) inhibitors, primary screen, cell-based, HEK293, Gal4-DAX1, luciferase luminescence | Nuclear receptor subfamily 0 group B member 1 (Homo sapiens), P51843 | HEK293 Gal4-DAX1 luciferase reporter | inhibition, % at 6.75 µM | 340,000 compounds, 0.99% hits | AID 504766, 2011;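 active = inhibition above the mean over all tested compounds plus 3 SD, cut at about 4.2% in these data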;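 note: 0% = DAX1-transfected cells with DMSO and 100% = empty-vector control cells with DMSO; inhibition shows as a rise in luminescence from relieved DAX1 repression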
Target sequence (P51843 207-470 limits assumed): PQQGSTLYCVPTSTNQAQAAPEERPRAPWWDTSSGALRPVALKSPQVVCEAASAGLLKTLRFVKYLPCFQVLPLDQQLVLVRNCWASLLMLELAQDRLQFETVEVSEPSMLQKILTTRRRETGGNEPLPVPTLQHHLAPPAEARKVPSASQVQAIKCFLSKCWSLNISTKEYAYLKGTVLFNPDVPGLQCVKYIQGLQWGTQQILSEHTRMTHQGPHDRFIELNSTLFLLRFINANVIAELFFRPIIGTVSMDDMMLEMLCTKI
DAX1 inh-2: DAX1 (NR0B1) inhibitors on StAR promoter, primary screen, cell-based, luminescence, SF-1 (NR5A1), full-length DAX-1. HEK293T StAR-luciferase reporter, SF-1/DAX-1 repression relief. inhibition, % at 6.8 µM. 370,000 compounds, 1.1% hits. AID 652010, 2013;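 active = inhibition above the mean over all tested compounds plus 3 SD, cut at about 3.6% in these data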;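 note: 0% = DAX-1 cells with DMSO and 100% = cells lacking DAX-1 with DMSO; higher inhibition means more luminescence from relief of DAX-1 repression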
LXRb hcDAF ctr: LXR agonists, Gal4 luciferase reporter, confirmation, counter-screen for hcDAF-12 agonist project, cell-based, luminescence, HEK293, H. contortus campaign; shares compounds with hcDAF-12 act; HEK293 Gal4-LXR tk-luc reporter, 24 h; normalized: DMSO 0%, positive control 100%; activation, % at 6.8 µM; 3,400 tested, under 10 active; AID 743027, 2013;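 active = mean percent activation of the reporter above a cutoff set as the average over tested compounds plus their standard deviation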
Target sequence (P55055 whole entry, looked up, the tested form may be a part): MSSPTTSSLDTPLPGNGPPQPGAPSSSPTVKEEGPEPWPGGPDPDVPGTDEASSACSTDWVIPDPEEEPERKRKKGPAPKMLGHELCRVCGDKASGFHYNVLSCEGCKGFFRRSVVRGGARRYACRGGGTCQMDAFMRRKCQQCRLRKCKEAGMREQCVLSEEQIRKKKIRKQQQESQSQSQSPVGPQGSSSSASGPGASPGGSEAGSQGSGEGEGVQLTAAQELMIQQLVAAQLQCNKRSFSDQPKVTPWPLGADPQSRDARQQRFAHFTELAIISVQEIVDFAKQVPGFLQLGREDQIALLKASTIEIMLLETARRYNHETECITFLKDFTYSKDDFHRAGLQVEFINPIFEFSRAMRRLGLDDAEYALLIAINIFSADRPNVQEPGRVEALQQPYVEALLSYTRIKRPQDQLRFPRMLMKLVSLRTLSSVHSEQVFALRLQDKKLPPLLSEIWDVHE
hcDAF12 conf: H. contortus DAF-12 receptor agonists, confirmation, cell-based, luminescence, HEK293, lit1-tk-luc, triplicate. shares compounds with hcDAF-12 act. HEK293 hcDAF-12 lit1-tk-luc reporter; % of Δ7-dafachronic acid response. activation, % at 6.8 µM. 3,400 compounds, 61% hits;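 active = mean activation across triplicate tests above the threshold derived from the earlier primary screen, cut at about 5.5% in these data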;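 note: 0% = DMSO only wells and 100% = 3 µM Δ7-dafachronic acid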
hgDAF12 ag: H. glycines DAF-12 receptor agonists, confirmation, cell-based, luminescence, HEK293, GAL4-LBD fusion | shares compounds with hgDAF12 agonist | HEK293 GAL4-hgDAF12 luciferase reporter, agonist mode; percent of butyrate response | activation, % at 6.8 µM | 3,300 compounds, 80% hits | AID 743050, 2013;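 active = mean activation over triplicate wells above the hit cutoff derived from the earlier primary screen, cut at about 11% in these data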;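 note: 0% = DMSO low control and 100% = 2 mM sodium butyrate high control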
LXR ag 2: LXR agonists, Gal4 luciferase reporter, confirmation, counter-screen for hgDAF-12 agonist project, cell-based, luminescence, HEK293, H. glycines campaign; 3,300 tested, under 10 active; 24 h; activation, % at 6.8 µM; shares compounds with hgDAF12 agonist; AID 743051, 2013;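 active = mean activation of the triplicate above a set limit carried over from the primary screen, none filed active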
* marks the source's active call; other numbers are inactive results; / = not tested or not shown.

SMILES	ssDAF12 agonist	hcDAF-12 act	AHR activator	hgDAF12 agonist	DAX1 inh-1	DAX1 inh-2	LXRb hcDAF ctr	hcDAF12 conf	hgDAF12 ag	LXR ag 2
CN(/N=C/c1ccncc1)c1cnc2ccccc2n1	1.5*	6.6*	40.5	19.0*	1.3	4.4*	0.9	10.3*	12.5*	0.7
COc1ccc2cc(-c3ccccc3F)ncc2c1	1.1*	10.9*	6.1	16.2*	1.8	2.8	2.1	11.4*	23.5*	1.5
CC(C)c1c(C(=O)N/N=C/c2ccco2)nnn1-c1nonc1N	-1.2	-1.4	-1.2	-0.7	0.7	-0.1	/	/	/	/
CCCCN(C(=O)CSc1nc2ccccc2n1CC)C1CCS(=O)(=O)C1 (stereo not drawn)	-1.2	-1.1	4.7	3.5	0.6	-0.2	/	/	/	/
Cc1cc(NC(=O)C(C)SCC(=O)Nc2cc(C(F)(F)F)ccc2N2CCOCC2)no1 (stereo not drawn)	-0.8	2.3	2.5	0.7	0.2	2.1	/	/	/	/
O=C(CSc1ncnc2ccccc12)c1cccs1	2.4*	15.8*	25.2	19.4*	1.4	1.3	1.0	8.8*	16.6*	0.9
CCc1sc(C(=O)Nc2nc(C)cs2)cc1C	0.4	9.2*	/	15.2*	0.4	2.8	1.8	6.1*	17.0*	0.9
Cc1csc(SC(C)C(=O)Nc2ccc(S(=O)(=O)N3CCCC3)cc2)n1 (stereo not drawn)	-1.5	-0.9	3.0	3.7	-0.7	1.5	/	/	/	/
CCOC(=O)c1c(C)[nH]c(N=Nc2ccccc2)c1C	-1.4	0.4	4.4	9.4	2.5	0.4	/	/	/	/
COc1ccccc1-c1nnc(N)s1	-1.6	0.5	1.4	-2.3	0.3	0.4	/	/	/	/
CCCCCc1nc2c(=O)n(C)c3ccccc3c2o1	-0.7	-0.1	21.1	4.2	-1.4	0.3	/	/	/	/
Cc1ccc(Nc2nc(-c3ccncc3)cs2)cc1	2.4*	8.9*	/	15.8*	0.6	4.2*	0.8	7.2*	19.3*	0.7
CCC(=O)c1ccc(OCC(=O)OC(C)C(=O)NCc2ccc3c(c2)OCO3)cc1 (stereo not drawn)	-0.1	-0.5	-1.9	-0.8	0.1	0.4	/	/	/	/
COC(=O)c1ccc(CNC(=O)COC(=O)c2cccs2)cc1	-0.8	1.1	0.6	2.3	0.2	0.6	/	/	/	/
Nc1ccc(-c2nc3ccc(N)cc3s2)cc1	1.1*	7.5*	-5.7	19.3*	-0.9	1.5	1.5	8.3*	15.8*	1.1
COc1ccc(CC(=O)NNc2ncnc3c2cnn3Cc2ccccc2)cc1OC	-0.5	-1.1	3.2	0.0	0.9	0.3	/	/	/	/
Fc1ccc(-c2nc3ccc(Cl)cn3c2Cc2ccccc2)cc1	-0.9	-0.1	/	6.1	0.4	1.0	/	/	/	/
COc1cc2c(cc1Cl)C(=O)C(F)(c1ccccc1)C(=O)N2 (stereo not drawn)	-0.7	2.2	37.7	-0.9	-0.1	0.1	/	/	/	/
NS(=O)(=O)c1ccc(N/C=C\C(=O)c2ccc(F)cc2)cc1	-0.1	6.7*	11.0	16.1*	1.0	4.2*	0.8	4.7	12.9*	0.5
Cc1ccccc1C(=O)Nn1cnc2ccccc2c1=O	1.7*	9.8*	9.8	15.1*	1.1	1.0	0.3	8.6*	7.7	0.2
COc1ccc(S(=O)(=O)N(C)C)cc1NC(=O)c1ccc2c(c1)OCCO2	-1.7	-1.6	0.3	0.4	-0.3	-1.1	/	/	/	/
O=C(O)c1ccccc1C(=O)Nc1ccccc1NC(=O)c1ccccc1C(=O)O	0.2	7.0*	13.8	15.4*	/	2.6	-0.1	0.2	12.7*	0.5
COc1ccccc1C(=O)O/N=C(\N)c1ccccn1	2.7*	10.8*	31.6	8.1	-2.2	2.1	1.3	5.9*	/	/
O=C(Nc1ccn(Cc2ccccc2)n1)c1ccc(F)cc1	0.9	3.7	11.5	17.0*	-1.1	0.3	/	/	12.8*	0.5
Cc1cccc(NC(=O)c2ccc3c(Cl)c4c(nc3c2)CCCC4)n1	-1.1	-0.6	-0.8	3.7	2.2	1.6	/	/	/	/
SMILES	ssDAF12 agonist	hcDAF-12 act	AHR activator	hgDAF12 agonist	DAX1 inh-1	DAX1 inh-2	LXRb hcDAF ctr	hcDAF12 conf	hgDAF12 ag	LXR ag 2
COc1ccc(-c2cc3ccc(OC)cc3cn2)cc1	1.1*	9.9*	43.8	20.8*	0.5	4.2*	1.8	11.7*	17.6*	1.1
CCC(CC)CN1CCC(CN2C(=S)NC[C@@H]2Cc2ccccc2)CC1	-0.9	-2.3	/	-0.5	/	0.6	/	/	/	/
NC1=NC(=O)/C(=C\c2ccc(-c3ccc(Cl)cc3)o2)S1	0.9*	6.5*	51.0*	5.5	1.0	-0.2	0.2	7.7*	/	/
COc1ccc(-c2nc3ccccn3c2Cl)cc1	3.2*	15.0*	40.5	14.1*	-0.5	2.5	1.7	18.6*	24.0*	1.2
COc1cccc(-c2ccc(SCC(=O)NCCc3ccccc3)nn2)c1	-1.3	4.5	16.5	3.1	-0.7	-2.6	/	/	/	/
Cc1ccc(Nc2ncnc3c2oc2ccccc23)cc1	1.3*	10.9*	53.6*	15.4*	4.3*	2.0	1.7	8.1*	18.5*	0.7
CCOc1ccc(Cn2nnc(C(=O)Nc3cc(C)cc(C)c3)c2N)cc1	-0.9	0.0	6.9	-2.9	3.6	1.5	/	/	/	/
